This is an account of results in PubChem BioAssay (EPA / NIEHS).

Molecules are shown by their SMILES. The source made the active and inactive calls. The calls were made as follows: active = hit-call score of the fitted dose curve at least 0.9, where 1 is the maximum; inactive = score below 0.9.

Assay [1] in a line: BSK_3C_Vis: BioMAP Diversity Plus: 3C Assay for Morphology Visualization (AID 2283025).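 Also: fitted both ways so gain or loss versus DMSO counts.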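 As to AC50: light microscopy image of cell morphology used as background control.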 To be noted: primary human endothelial cells (HUVEC). The essentials: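 Chemicals were added to primary human umbilical vein endothelium, cells were incubated 24 h, and morphology was then visualized by light microscopy. Gain or loss of signal was fitted bidirectionally relative to DMSO.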

Read-out in assay [2]: Pselectin, SELP (gene 6403)
Put plainly: BSK_4H_Pselectin: BioMAP Diversity Plus: 4H Assay for Pselectin Biomarker Activity (AID 2283026). To be noted: primary human endothelial cells (HUVEC); actives raise or lower the signal. The method, boiled down: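 ELISA read-out of P-selectin on human umbilical vein endothelium after 24 h of dosing. Values derive from bidirectional fitting relative to DMSO. Parallel SRB protein staining flagged overt cytotoxicity.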

A short description of assay [3]: BSK_4H_SRB: Viability Assessment in the BioMAP Diversity Plus: 4H Assay (AID 2283027).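 Also: cells exposed to compound for 24 h before staining.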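 As to AC50: curves fitted both ways versus DMSO so AC50 may be loss or gain.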 To be noted: primary human endothelial cells (HUVEC). The essentials:
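Human umbilical vein endothelial cells were dosed with chemical and, after 24 h, fixed with 10% TCA, stained with 0.1% sulforhodamine B, and read at 560 nm to give total protein as a cytotoxicity measure. Bidirectional fitting relative to DMSO control.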

Assay [4] is described as follows: BSK_BE3C_SRB: Viability Assessment in the BioMAP Diversity Plus: BE3C Assay (AID 2283028).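 As to AC50: fitted both ways so AC50 may mark signal gain or loss versus DMSO.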 As to conditions: primary human bronchial epithelial cells. The method, boiled down:
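Cytotoxicity read-out: SRB (0.1%) staining of TCA-fixed (10%) human lung bronchial epithelial cells, absorbance 560 nm, 24 h post-dosing. Curves fitted both directions relative to DMSO.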

Read-out in assay [5]: Thrombomodulin, THBD (gene 7056)
Put plainly: BSK_3C_Thrombomodulin: BioMAP Diversity Plus: 3C Assay for Thrombomodulin Biomarker Activity (AID 2283029). As to conditions: primary human endothelial cells (HUVEC); actives raise or lower the signal. The method, boiled down:
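Read-out is ELISA of thrombomodulin on human umbilical vein endothelium 24 h after chemical dosing. Gain or loss of signal is scored relative to DMSO. Overt cytotoxicity is checked in parallel cultures by sulforhodamine B staining.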

Read-out in assay [6]: Urokinase-type plasminogen activator receptor (uPAR), PLAUR (gene 5329)
Put plainly: BSK_4H_uPAR: BioMAP Diversity Plus: 4H Assay for Urokinase-type plasminogen activator receptor (uPAR) Biomarker Activity (AID 2283030). As to conditions: primary human endothelial cells (HUVEC); actives raise or lower the signal. The method, boiled down: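 uPAR level read by ELISA on HUVEC cultures (BioMAP 4H) 24 h post-dosing, analyzed for gain or loss relative to DMSO. Parallel SRB staining assessed overt cytotoxicity.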

Read-out in assay [7]: Vascular endothelial growth factor receptor 2 (Homo sapiens) (UniProt P35968)
Put plainly: BSK_4H_VEGFRII: BioMAP Diversity Plus: 4H Assay for Vascular endothelial growth factor receptor 2 (VEGFR2) Biomarker Activity (AID 2283031).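 As to AC50: cell-surface VEGFR2 protein level quantified by ELISA.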 As to conditions: primary human endothelial cells (HUVEC); actives raise or lower the signal. The method, boiled down: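 Measured by ELISA after 24 h of compound treatment: VEGFR2 on primary human umbilical vein endothelial cells, fitted in both directions relative to DMSO. Parallel cultures received SRB staining (560 nm) for overt cytotoxicity.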

Read-out in assay [8]: Human Leukocyte Antigen - DR isotype (HLADR), HLA-DRA (gene 3122)
Put plainly: BSK_BE3C_HLADR: BioMAP Diversity Plus: BE3C Assay for Human Leukocyte Antigen - DR isotype (HLADR) Biomarker Activity (AID 2283032). As to conditions: primary human bronchial epithelial cells; actives raise or lower the signal. The method, boiled down: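 ELISA read-out of HLA-DR on human lung bronchial epithelial primary cells, measured 24 h post-dosing. Both increases and decreases were scored relative to DMSO vehicle.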

Read-out in assay [9]: Vascular cell adhesion molecule 1 (VCAM1), VCAM1 (gene 7412)
Put plainly: BSK_4H_VCAM1: BioMAP Diversity Plus: 4H Assay for Vascular cell adhesion molecule 1 (VCAM1) Biomarker Activity (AID 2283033).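 As to outcome: cell-surface VCAM-1 protein measured by ELISA.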 As to conditions: primary human endothelial cells (HUVEC); actives raise or lower the signal. The essentials:
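ELISA read-out of VCAM-1 on human umbilical vein endothelium 24 hours after chemical dosing; gain or loss of signal was fitted relative to DMSO, with sulforhodamine B staining of parallel cultures flagging overt cytotoxicity.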

Read-out in assay [10]: Interferon-gamma inducible Protein 10 (IP10), CXCL10 (gene 3627)
Put plainly: BSK_BE3C_IP10: BioMAP Diversity Plus: BE3C Assay for Interferon-gamma inducible Protein 10 (IP10) Biomarker Activity (AID 2283034). As to conditions: primary human bronchial epithelial cells; actives raise or lower the signal. The method, boiled down: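 Chemical is dosed onto human lung bronchial epithelial primary cells, cultures are incubated 24 h, and IP-10 is then quantified by ELISA. Gain or loss of signal is fitted in both directions relative to DMSO.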

Turning to `CC(C)COC(=O)CCCCC(=O)OCC(C)C`, the result in [1], in assay [2], in assay [3], in [4], in [5] and in assay [6] was inactive. Besides, the outcome in assay [7], in assay [8], in [9] and in assay [10] was inactive.
What is called AC50 is the concentration giving half of the maximal activity seen. For the molecule `CCCCC(CC)COP(=O)(OCC(CC)CCCC)OCC(CC)CCCC` (stereo unspecified), the AC50 was 13.7 µM (active) in assay [1]; 12.2 µM (active) in assay [2]; 20 µM (active) in assay [3]; 20 µM (active) in [6]; 20 µM (active) in assay [7]; 6.21 µM (active) in assay [9]. In addition, the outcome in assay [4], in assay [5], in assay [8] and in assay [10] was inactive.
For `CC(COCC(C)OC(=O)c1ccccc1)OC(=O)c1ccccc1` (stereo unspecified), the outcome in assay [1], in assay [2], in assay [3], in assay [4], in [5] and in [6] was inactive. In addition, the result in [7], in [8], in assay [9] and in assay [10] was inactive.
As to `CN(C)C(=O)NC1(c2ccccc2)CCN(CC[C@@]2(c3ccc(F)c(F)c3)CN(C(=O)c3ccccc3)CCO2)CC1`, the result in [1], in assay [2], in assay [3], in assay [4], in [5] and in assay [6] was inactive. The result in assay [7], in assay [8], in assay [9] and in [10] was inactive.
With `c1ccc2occc2c1`, the result in assay [1], in assay [2], in assay [3], in [4], in [5] and in assay [6] was inactive. The outcome in assay [7], in [8], in [9] and in assay [10] was inactive.
For `CC(C)c1cccc(C(C)C)c1NC(=O)NS(=O)(=O)c1cc(C(C)(C)O)co1`, the outcome in [1], in assay [2], in assay [3], in [4], in assay [5] and in [6] was inactive. Also, the result in [7], in assay [8], in assay [9] and in [10] was inactive.
Regarding `NC=O`, the outcome in assay [1], in assay [2], in assay [3], in assay [4], in assay [5] and in assay [6] was inactive. For the same molecule, the result in assay [7], in assay [8], in assay [9] and in assay [10] was inactive.
Regarding `CCC(C)N(C)C(=O)c1cc2ccccc2c(-c2ccccc2Cl)n1` (stereo unspecified), the result in assay [1], in [2], in assay [3], in assay [4], in assay [5] and in [6] was inactive. The outcome in assay [7], in [8], in assay [9] and in [10] was inactive.
On to `CN(C)C(=O)NC1(c2ccccc2)CCN(CCC[C@]2(c3ccc(Cl)c(Cl)c3)CCCN(C(=O)c3ccccc3)C2)CC1`, for which the AC50 in [1] was 9.81 µM (active). Also, the result in assay [2], in [3], in [4], in assay [5], in assay [6] and in assay [7] was inactive. Moreover, the result in assay [8], in [9] and in assay [10] was inactive.
Take `C=CCc1ccc(OC)c(OC)c1`: the result in [1], in assay [2], in [3], in assay [4], in assay [5] and in assay [6] was inactive. Also, the outcome in assay [7], in [8], in [9] and in assay [10] was inactive.
In the case of `Cc1ccc(-c2cc(C(F)(F)F)nn2-c2ccc(S(N)(=O)=O)cc2)cc1`, the AC50 in assay [1] is 37.5 µM (active); in [2], 25.8 µM (active); in [3] it was 28 µM (active); in [4] it was 35.7 µM (active); in assay [5], 28.4 µM (active); in assay [6], 20 µM (active). For the same molecule, the results for the AC50 in [8], in assay [9] and in assay [10] were 33.4 µM (active), 32.7 µM (active) and 30.6 µM (active), respectively. For the same molecule, in assay [7], the result was inactive.
As for `O=C(NS(=O)(=O)/C=C/c1cccs1)c1ccc(F)cc1Br`, the outcome in [1], in assay [2], in [3], in [4], in assay [5] and in [6] was inactive. For the same molecule, the result in [7], in [8] and in [9] was inactive. For the same molecule, in [10], the AC50 was 32.6 µM (active).
Turning to `CSc1ccc(Oc2ccc(S(N)(=O)=O)cc2CN(C)C)cc1C`, the AC50 in assay [1] is 39 µM (active); in assay [6], 12.2 µM (active). Also, the result in assay [2], in [3], in assay [4], in assay [5], in assay [7] and in [8] was inactive. Also, the outcome in assay [9] and in [10] was inactive.
Take `CCCCc1nc2cccnc2n1Cc1ccc(-c2ccccc2-c2nnn[nH]2)cc1`: the outcome in [1], in [2], in assay [3], in assay [4], in assay [5] and in assay [6] was inactive. Moreover, the outcome in [7], in assay [8], in assay [9] and in [10] was inactive.
Consider `CS(=O)(=O)c1ccc([C@@H](C[C@H]2CCC(=O)C2)C(=O)Nc2cnccn2)cc1Cl`, for which the outcome in assay [1], in assay [2], in [3], in [4], in [5] and in assay [6] was inactive. The outcome in assay [7], in [8], in [9] and in [10] was inactive.
`CC(=O)O`: the outcome in [1], in assay [2], in [3], in assay [4], in assay [5] and in assay [6] was inactive. In addition, the outcome in assay [7], in assay [8], in [9] and in assay [10] was inactive.
As for `COC(=O)[C@H]1[C@H]2C[C@@H]3c4[nH]c5cc(OC)ccc5c4CCN3C[C@H]2C[C@@H](OC(=O)c2cc(OC)c(OC)c(OC)c2)[C@@H]1OC`, the AC50 in assay [2] is 25.6 µM (active); in assay [3], 22.5 µM (active); in assay [9], 8.36 µM (active). Besides, the outcome in [4], in assay [5], in assay [7] and in assay [8] was inactive.
Take `C=CCCCCCCCCCCCC`: the outcome in assay [1], in [2], in assay [3], in assay [4], in assay [5] and in assay [6] was inactive. In addition, the outcome in assay [7], in assay [8], in [9] and in assay [10] was inactive.
On to `CC(=O)[C@@]1(O)CC[C@H]2[C@@H]3CCC4=CC(=O)CC[C@]4(C)[C@H]3CC[C@@]21C`, for which the outcome in assay [1], in assay [2], in assay [3], in assay [5], in [7] and in assay [8] was inactive. The result in [9] and in [10] was inactive. Moreover, the AC50 in assay [6] was 26.6 µM (active).
`C/C=C/C=C/C(=O)O`: the outcome in assay [1], in [2], in assay [3], in assay [4], in [5] and in [6] was inactive. In addition, the outcome in assay [8], in assay [9] and in [10] was inactive.
As to `O=C1OC(c2ccc(O)cc2)(c2ccc(O)cc2)c2ccccc21`, the AC50 was 37.5 µM (active) in assay [1]; 30.2 µM (active) in assay [2]; 14.3 µM (active) in [6]; 0.379 µM (active) in assay [8]; 30.8 µM (active) in [9]. Also, the outcome in assay [4], in assay [5] and in assay [7] was inactive.
Take `CN(C)CCCN1c2ccccc2Sc2ccc(Cl)cc21`: the AC50 in assay [2] was 35.9 µM (active); in [3] it was 26 µM (active); in assay [4], 39 µM (active); in assay [6] it was 12.2 µM (active); in [9], 17.8 µM (active); in [10] it was 30.5 µM (active). Further, the outcome in assay [5] and in assay [7] was inactive.
For the molecule `NC1CCCCC1`, the result in assay [1], in [2], in assay [3], in assay [4], in [5] and in [6] was inactive. Further, the result in assay [7], in [8], in assay [9] and in [10] was inactive.
